Reference: PubChem BioAssay (NCI)
The panel holds about 79,000 compounds, 15% with a hit somewhere; the sample as a whole holds those more often. Active and inactive are the calls of the source. Cut-off read from the data, not from the text of the source: active = growth inhibition above about 70%; inactive = the rest.

How the values were obtained:
[1] = NCI Yeast Anticancer Drug Screen. Data for the rad14 strain (AID 159);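 note: 0% = growth of vehicle-treated control cultures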; settings: S. cerevisiae rad14 strain growth inhibition, hits give high values
How it was run: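 Here, inhibition of yeast growth was measured after compound exposure, using a strain with a genetic defect in DNA damage repair and vehicle-treated cultures as the reference.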

[2] = NCI Yeast Anticancer Drug Screen. Data for the CLN2oe strain (AID 163);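 note: 0% = growth of vehicle-only control cultures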; settings: S. cerevisiae CLN2oe strain, hits give high values
How it was run: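 Whole-cell yeast growth assay. A strain engineered for altered cell-cycle control received compound, and inhibition relative to vehicle-treated cultures was recorded.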

[3] = NCI Yeast Anticancer Drug Screen. Data for the cln2 rad14 strain (AID 165);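 note: 0% = growth equal to vehicle treated cultures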; settings: S. cerevisiae cln2 rad14 strain, hits give high values
How it was run: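 Yeast strain cln2 rad14, bearing defects in cell cycle control and DNA repair, serves as the test system; values reflect growth inhibition compared with vehicle.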

[4] = NCI Yeast Anticancer Drug Screen. Data for the bub3 strain (AID 167); settings: S. cerevisiae bub3 mutant strain, hits give high values
How it was run: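 Whole-cell yeast assay. The mutant strain was incubated with compounds, and growth inhibition was determined by comparison with vehicle-treated cells.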

[5] = NCI Yeast Anticancer Drug Screen. Data for the wt2 strain (AID 169);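 note: 0% = growth of vehicle-treated yeast cultures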; settings: S. cerevisiae wt2 strain growth inhibition, hits give high values
How it was run: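 Treated yeast vs. vehicle-treated yeast: growth inhibition determined.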

[6] = NCI Yeast Anticancer Drug Screen. Data for the mlh1 strain (AID 171);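 note: 0% = growth of vehicle-treated control cultures of the same strain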; settings: S. cerevisiae mlh1 strain growth inhibition, hits give high values
How it was run: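 A yeast strain with a defined genetic lesion serves as the test organism. Cultures receive compound or vehicle, and growth is measured.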

[7] = NCI Yeast Anticancer Drug Screen. Data for the sgs1 strain (AID 173);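 note: 0% = growth of vehicle-only control cultures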; settings: S. cerevisiae sgs1 mutant, hits give high values
How it was run: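 A genetically defined yeast mutant is incubated with the test compound, and its growth is compared to that of the same strain given vehicle.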

[8] = NCI Yeast Anticancer Drug Screen. Data for the mlh1 rad18 strain (AID 175); settings: S. cerevisiae mlh1 rad18 strain growth inhibition, hits give high values
How it was run: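 Steps: expose repair-defective yeast to compound; measure growth; express inhibition against vehicle-treated controls.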

[9] = NCI Yeast Anticancer Drug Screen. Data for the rad18 strain (AID 177); settings: S. cerevisiae rad18 mutant growth inhibition, hits give high values
How it was run: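 Measured value is growth inhibition of a yeast strain bearing a DNA repair alteration, referenced to vehicle-treated cells.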

[10] = NCI Yeast Anticancer Drug Screen. Data for the rad52 strain (AID 147);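 note: 0% = growth of vehicle-treated control cultures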; settings: S. cerevisiae rad52 mutant growth inhibition, hits give high values
How it was run: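 Here a repair-compromised yeast strain receives each compound; its growth is then quantified and normalised to vehicle-only controls.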

[11] = NCI Yeast Anticancer Drug Screen. Data for the wt1 strain (AID 149);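 note: 0% = growth of vehicle-treated wt1 cultures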; settings: S. cerevisiae wt1 strain (SPY 50644) growth inhibition, hits give high values
How it was run: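 Measured: growth of wt1 yeast under compound versus vehicle treatment, reported as inhibition.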

[12] = NCI Yeast Anticancer Drug Screen. Data for the rad50EPP+ strain (AID 151);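 note: 0% = growth of vehicle-treated control cultures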; settings: S. cerevisiae rad50 mutant strain, hits give high values
How it was run: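 Read-out is yeast growth inhibition relative to vehicle; cells used were the rad50EPP+ strain.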

[13] = NCI Yeast Anticancer Drug Screen. Data for the rad50 strain (AID 155);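 note: 0% = growth of vehicle-only cultures of the same strain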; settings: S. cerevisiae rad50 strain growth inhibition, hits give high values
How it was run: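 Growth of the mutant yeast was measured after compound exposure and referenced to vehicle-treated cultures.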

[14] = NCI Yeast Anticancer Drug Screen. Data for the mec2-1 strain (AID 157); settings: S. cerevisiae mec2-1 strain, hits give high values
How it was run: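 Using mec2-1 yeast: add compound, measure growth, express inhibition versus vehicle-treated cultures.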

[15] = NCI Yeast Anticancer Drug Screen. Data for the sgs1 mgt1 strain (AID 161);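 note: 0% = growth of cultures given vehicle only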; settings: S. cerevisiae sgs1 mgt1 strain, hits give high values
How it was run: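 This yeast growth screen uses a strain with defined DNA-repair lesions; compound-treated growth is compared with vehicle-treated growth.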

[16] = NCI Yeast Anticancer Drug Screen. Data for the mgt1 strain (AID 153); settings: S. cerevisiae mgt1 mutant growth inhibition, hits give high values
How it was run: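 Measured: inhibition of mgt1 yeast growth by compound, normalized to vehicle-treated cultures.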

[17] = at 5.0 µM (retest, dose inferred, filed as 0.5)
[18] = at 50.0 µM (retest, dose inferred, filed as 5.0)

Measured: growth inhibition

N=C1N=Nc2nc(C3(c4nc5n(c4O)C(=N)N=N5)Cc4ccccc4C3=O)c(O)n21 (stereo not drawn)
active: [1]; at 33.0 µM 94% | [1]; at 100.0 µM 99% | [4]; at 50.0 µM 85.5% | [4]; at 100.0 µM 86% | [5]; at 100.0 µM 89% | [6]; at 100.0 µM 95% | [7]; at 33.0 µM 74% | [7]; at 100.0 µM 95% | [8]; at 50.0 µM 92.7% | [9]; at 33.0 µM 75% | [9]; at 100.0 µM 96%
inactive: [1]; at 11.0 µM 48% | [2]; at 1.2 µM 1% | [2]; at 3.7 µM 8% | [2]; at 11.0 µM 15% | [2]; at 33.0 µM 9% | [2]; at 100.0 µM 8% | [3]; [17] 13% | [3]; [18] 10% | [3]; at 50.0 µM 23.2% | [4]; at 1.2 µM 4% | [4]; at 3.7 µM 6% | [4]; [17] 0% | [4]; at 11.0 µM 9% | [4]; at 33.0 µM 45% | [4]; [18] 42% | [5]; at 1.2 µM 4% | [5]; at 3.7 µM 16% | [5]; at 11.0 µM 11% | [5]; at 33.0 µM 32% | [6]; at 1.2 µM 1% | [6]; at 3.7 µM 5% | [6]; at 11.0 µM 14% | [6]; at 33.0 µM 68% | [7]; at 1.2 µM 4% | [7]; at 3.7 µM 10% | [7]; at 11.0 µM 21% | [8]; [17] -63% | [8]; [18] 57% | [9]; at 1.2 µM 3% | [9]; at 3.7 µM 11% | [9]; at 11.0 µM 23%

Cn1c(-c2ccc(/C=N\N3CCN(/N=C/c4ccc(-c5c[n+]6ccccc6n5C)cc4)CC3)cc2)c[n+]2ccccc12
active: [10]; at 100.0 µM 82% | [11]; at 100.0 µM 92% | [13]; [18] 94% | [13]; at 100.0 µM 91% | [14]; at 33.0 µM 78% | [14]; [18] 96% | [14]; at 100.0 µM 93% | [1]; at 100.0 µM 84% | [15]; [18] 95% | [15]; at 50.0 µM 72.4% | [2]; at 100.0 µM 86% | [4]; [18] 95% | [4]; at 50.0 µM 80.5% | [4]; at 100.0 µM 91% | [5]; at 33.0 µM 74% | [5]; at 100.0 µM 92% | [6]; at 100.0 µM 90% | [7]; at 100.0 µM 90% | [8]; [18] 94% | [8]; at 50.0 µM 84.3% | [9]; at 100.0 µM 87%
inactive: [10]; at 1.2 µM -56% | [10]; at 3.7 µM -61% | [10]; at 11.0 µM -48% | [10]; at 33.0 µM 23% | [11]; at 1.2 µM -9% | [11]; at 3.7 µM -13% | [11]; at 11.0 µM -4% | [11]; at 33.0 µM 28% | [12]; at 1.2 µM -36% | [12]; at 3.7 µM -26% | [12]; at 11.0 µM -27% | [12]; at 33.0 µM -9% | [12]; at 100.0 µM 6% | [13]; at 1.2 µM -15% | [13]; at 3.7 µM -16% | [13]; [17] -2% | [13]; at 11.0 µM -4% | [13]; at 33.0 µM 51% | [13]; at 50.0 µM 49% | [14]; at 1.2 µM -8% | [14]; at 3.7 µM -17% | [14]; [17] 15% | [14]; at 11.0 µM 11% | [14]; at 50.0 µM 25.4% | [1]; at 1.2 µM -31% | [1]; at 3.7 µM -36% | [1]; at 11.0 µM -16% | [1]; at 33.0 µM 17% | [15]; [17] 19% | [2]; at 1.2 µM -22% | [2]; at 3.7 µM -41% | [2]; at 11.0 µM -27% | [2]; at 33.0 µM 52% | [3]; [17] -5% | [3]; [18] 69% | [3]; at 50.0 µM 22.4% | [4]; at 1.2 µM -13% | [4]; at 3.7 µM 0% | [4]; [17] 19% | [4]; at 11.0 µM -2% | [4]; at 33.0 µM 54% | [5]; at 1.2 µM -50% | [5]; at 3.7 µM -36% | [5]; at 11.0 µM -37% | [6]; at 1.2 µM -17% | [6]; at 3.7 µM -13% | [6]; at 11.0 µM 3% | [6]; at 33.0 µM 57% | [7]; at 1.2 µM -20% | [7]; at 3.7 µM -33% | [7]; at 11.0 µM -17% | [7]; at 33.0 µM 65% | [8]; [17] 46% | [9]; at 1.2 µM -23% | [9]; at 3.7 µM -19% | [9]; at 11.0 µM -31% | [9]; at 33.0 µM 47%

Clc1ccc2c(c1)N(CCCN1CCCC13CCCCC3)c1ccccc1S2
active: [3]; at 50.0 µM 84% | [8]; [18] 95%
inactive: [10]; at 1.2 µM 1% | [10]; at 3.7 µM 3% | [10]; at 11.0 µM 2% | [10]; at 33.0 µM 1% | [10]; at 100.0 µM -7% | [11]; at 1.2 µM 1% | [11]; at 3.7 µM -3% | [11]; at 11.0 µM -5% | [11]; at 33.0 µM -5% | [11]; at 100.0 µM -7% | [16]; at 1.2 µM 2% | [16]; at 3.7 µM -1% | [16]; at 11.0 µM 3% | [16]; at 33.0 µM -2% | [16]; at 100.0 µM -2% | [13]; at 1.2 µM 4% | [13]; at 3.7 µM 10% | [13]; [17] 3% | [13]; at 11.0 µM 4% | [13]; at 33.0 µM 4% | [13]; [18] 61% | [13]; at 50.0 µM -2.15% | [13]; at 100.0 µM 2% | [14]; at 1.2 µM -3% | [14]; at 3.7 µM 3% | [14]; [17] -3% | [14]; at 11.0 µM 2% | [14]; at 33.0 µM 0% | [14]; [18] 20% | [14]; at 50.0 µM 39.8% | [14]; at 100.0 µM -8% | [1]; at 1.2 µM -2% | [1]; at 3.7 µM -7% | [1]; at 11.0 µM -2% | [1]; at 33.0 µM 0% | [1]; at 100.0 µM 4% | [15]; [17] -11% | [15]; [18] 43% | [15]; at 50.0 µM -25.4% | [2]; at 1.2 µM 2% | [2]; at 3.7 µM 4% | [2]; at 11.0 µM 4% | [2]; at 33.0 µM 3% | [2]; at 100.0 µM 2% | [3]; [17] -21% | [3]; [18] -5% | [4]; at 1.2 µM 4% | [4]; at 3.7 µM -13% | [4]; [17] -5% | [4]; at 11.0 µM 1% | [4]; at 33.0 µM 2% | [4]; [18] 15% | [4]; at 50.0 µM -0.55% | [4]; at 100.0 µM 7% | [7]; at 1.2 µM -2% | [7]; at 3.7 µM -3% | [7]; at 11.0 µM -6% | [7]; at 33.0 µM -7% | [7]; at 100.0 µM -6% | [8]; [17] -6% | [8]; at 50.0 µM 10.1% | [9]; at 1.2 µM -1% | [9]; at 3.7 µM -1% | [9]; at 11.0 µM -9% | [9]; at 33.0 µM -22% | [9]; at 100.0 µM -33%
